Compounds without any hit were thinned out: in the full panel of roughly 83,000, 20% have a hit.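 In brief: 96-well plates, 48 h treatment, single concentration, percent growth endpoint.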 The source made the active and inactive calls. Rule for the calls: active = growth percent below 10; inactive = the rest.
Key:
Experiment in all cases: NCI-60 one-dose screen, 48 h (100 = growth as untreated, 0 = no growth, -100 = all killed)
SR leukemia = details: 10 µM unless noted
RPMI-8226 leukemia = details: 10 µM unless noted
OVCAR-8 ovarian = details: 10 µM unless noted
OVCAR-5 ovarian = details: 10 µM unless noted
OVCAR-4 ovarian = details: 10 µM unless noted
SK-OV-3 ovarian = details: 10 µM unless noted
IGROV1 ovarian = details: 10 µM unless noted
OVCAR-3 ovarian = details: 10 µM unless noted
HS 578T breast = details: 10 µM
NCI/ADR-RES ovarian = details: 10 µM unless noted
T-47D breast = details: 10 µM unless noted
BT-549 breast = details: 10 µM unless noted
MDA-MB-435 melanoma = details: 10 µM unless noted
SW-620 colon = details: 10 µM unless noted
MCF7 breast = details: 10 µM unless noted
HCC-2998 colon = details: 10 µM unless noted
KM12 colon = details: 10 µM unless noted
HCT-116 colon = details: 10 µM unless noted

Measured: growth

Cc1cc(C)cc(NC(=O)Cn2nncc2CN2C(=O)CSC2=O)c1
inactive: SR leukemia 118% | RPMI-8226 leukemia 110% | OVCAR-8 ovarian 101% | OVCAR-5 ovarian 110% | OVCAR-4 ovarian 106% | SK-OV-3 ovarian 92.5% | IGROV1 ovarian 110% | OVCAR-3 ovarian 110% | HS 578T breast 89.5% | NCI/ADR-RES ovarian 96.3% | T-47D breast 99.9% | BT-549 breast 101% | MDA-MB-435 melanoma 103% | SW-620 colon 99.7% | MCF7 breast 93.4% | HCC-2998 colon 108% | KM12 colon 110%

CC1=C(O)C(=O)C(c2c(C)cc(C)c(Br)c2C)=C(O)C1=O
inactive: SR leukemia 48.9% | RPMI-8226 leukemia 36.7% | OVCAR-8 ovarian 68.4% | OVCAR-5 ovarian 70.1% | OVCAR-4 ovarian 45.6% | SK-OV-3 ovarian 88.3% | IGROV1 ovarian 46.3% | OVCAR-3 ovarian 54.2% | HS 578T breast 76.4% | NCI/ADR-RES ovarian 73.4% | T-47D breast 83.3% | BT-549 breast 73.1% | MDA-MB-435 melanoma 73.2% | SW-620 colon 85.5% | MCF7 breast 56.5% | HCC-2998 colon 63% | KM12 colon 67.7%

COc1ccc(-c2nsc3c2NC(=O)CC3c2cccc(F)c2)cc1 (stereo not drawn)
active: OVCAR-3 ovarian 9.37% | MDA-MB-435 melanoma -34.1%
inactive: SR leukemia 15.4% | RPMI-8226 leukemia 47.1% | OVCAR-8 ovarian 60.4% | OVCAR-5 ovarian 57% | OVCAR-4 ovarian 92.1% | SK-OV-3 ovarian 58.9% | IGROV1 ovarian 57.2% | HS 578T breast 79.1% | NCI/ADR-RES ovarian 22.8% | T-47D breast 33.7% | BT-549 breast 50.3% | SW-620 colon 18% | MCF7 breast 26.4% | HCT-116 colon 22.9% | KM12 colon 16.7%

FC1(F)CCN(Cc2c[nH]c3cc(Cl)ccc23)C[C@H]1CCc1ccccc1
inactive: SR leukemia 51.6% | RPMI-8226 leukemia 34% | OVCAR-8 ovarian 47.7% | OVCAR-5 ovarian 80.5% | OVCAR-4 ovarian 56.7% | SK-OV-3 ovarian 84% | IGROV1 ovarian 40.8% | OVCAR-3 ovarian 54.6% | HS 578T breast 56.6% | NCI/ADR-RES ovarian 37.2% | T-47D breast 45.2% | BT-549 breast 56% | MDA-MB-435 melanoma 59.3% | SW-620 colon 38.8% | MCF7 breast 41.2% | HCT-116 colon 22.8% | HCC-2998 colon 95.3% | KM12 colon 60.8%

CCCCCCCCCCCCCCCc1cc(O)ccc1[N+](=O)[O-]
inactive: SR leukemia 74.5% | RPMI-8226 leukemia 36.3% | OVCAR-8 ovarian 76.9% | OVCAR-5 ovarian 94% | OVCAR-4 ovarian 87.2% | SK-OV-3 ovarian 92% | IGROV1 ovarian 73.9% | OVCAR-3 ovarian 87.7% | HS 578T breast 82.1% | NCI/ADR-RES ovarian 77.1% | T-47D breast 61.2% | BT-549 breast 76.4% | MDA-MB-435 melanoma 96.8% | SW-620 colon 93.1% | MCF7 breast 66% | HCT-116 colon 64.7% | HCC-2998 colon 104% | KM12 colon 89.3%

CCSc1ccc([C@@H]2[C@@H](N)C(=O)N2c2cc(OC)c(OC)c(OC)c2)cc1
active: OVCAR-3 ovarian -23.8% | NCI/ADR-RES ovarian 3.99% | MDA-MB-435 melanoma -59.7%
inactive: SR leukemia 14.4% | RPMI-8226 leukemia 18% | OVCAR-8 ovarian 32.4% | OVCAR-5 ovarian 42.7% | OVCAR-4 ovarian 54.4% | SK-OV-3 ovarian 44% | IGROV1 ovarian 47.9% | HS 578T breast 34.5% | T-47D breast 60.3% | BT-549 breast 32.7% | SW-620 colon 25.8% | MCF7 breast 19.6% | HCT-116 colon 10.2% | KM12 colon 19.4%

CCCCn1c(C)nc2ccc(Nc3nc(Cl)nc4nc[nH]c34)cc21
active: HS 578T breast 6.13%
inactive: SR leukemia 42.5% | RPMI-8226 leukemia 43.7% | OVCAR-8 ovarian 78.2% | OVCAR-5 ovarian 74.5% | OVCAR-4 ovarian 68.4% | SK-OV-3 ovarian 77% | IGROV1 ovarian 68.2% | OVCAR-3 ovarian 62.7% | NCI/ADR-RES ovarian 101% | T-47D breast 33.9% | BT-549 breast 47.8% | MDA-MB-435 melanoma 77.2% | SW-620 colon 78.6% | MCF7 breast 76.5% | HCC-2998 colon 94% | KM12 colon 77.5%

COC(=O)C1(C)COP(=O)(NC23CC4CC(CC(C4)C2)C3)OC1 (stereo not drawn)
inactive: SR leukemia 114% | RPMI-8226 leukemia 95.6% | OVCAR-8 ovarian 107% | OVCAR-5 ovarian 113% | OVCAR-4 ovarian 97.7% | SK-OV-3 ovarian 100% | IGROV1 ovarian 106% | OVCAR-3 ovarian 106% | HS 578T breast 102% | NCI/ADR-RES ovarian 93.9% | T-47D breast 111% | BT-549 breast 99.7% | MDA-MB-435 melanoma 105% | SW-620 colon 100% | MCF7 breast 102% | HCT-116 colon 108% | KM12 colon 102%

COc1cc(-c2nc(-c3nc4cc(C(=O)c5ccccc5)ccc4[nH]3)cc3c2[nH]c2ccccc23)cc(OC)c1OC
inactive: SR leukemia 81.6% | RPMI-8226 leukemia 42% | OVCAR-8 ovarian 67.4% | OVCAR-5 ovarian 103% | OVCAR-4 ovarian 96.8% | SK-OV-3 ovarian 146% | IGROV1 ovarian 107% | OVCAR-3 ovarian 101% | HS 578T breast 95.7% | NCI/ADR-RES ovarian 88.7% | T-47D breast 88.9% | BT-549 breast 79.7% | MDA-MB-435 melanoma 96.2% | SW-620 colon 103% | MCF7 breast 86.3% | HCT-116 colon 82.6% | KM12 colon 84.5%

COc1ccc(/C=C(/C(=O)N2CCN(c3ccccc3)CC2)c2cc(OC)c(OC)c(OC)c2)cc1O
inactive: RPMI-8226 leukemia 10.9% | OVCAR-8 ovarian 14.1% | OVCAR-5 ovarian 51.2% | OVCAR-4 ovarian 55.7% | SK-OV-3 ovarian 30.4% | IGROV1 ovarian 32.2% | HS 578T breast 39.1% | T-47D breast 68.4% | SW-620 colon 24.1% | MCF7 breast 19%
active: SR leukemia 9.53% | OVCAR-3 ovarian -33.1% | NCI/ADR-RES ovarian 3.09% | BT-549 breast 8.46% | MDA-MB-435 melanoma -52.8% | HCT-116 colon 6.78% | KM12 colon 9.6%

COc1ccc(/C(=C\c2ccc3c(c2)OCO3)C(=O)Nc2nc3ccc(F)cc3s2)cc1OC
inactive: SR leukemia 92.5% | RPMI-8226 leukemia 102% | OVCAR-8 ovarian 110% | OVCAR-5 ovarian 104% | OVCAR-4 ovarian 93.8% | SK-OV-3 ovarian 100% | IGROV1 ovarian 95.8% | OVCAR-3 ovarian 90.7% | HS 578T breast 104% | NCI/ADR-RES ovarian 123% | T-47D breast 101% | BT-549 breast 97.1% | MDA-MB-435 melanoma 99.8% | SW-620 colon 104% | MCF7 breast 94.9% | HCT-116 colon 97.7% | KM12 colon 96.3%

C/C(=N\OC(=O)Nc1cccc(Cl)c1)c1ccccc1
inactive: SR leukemia 74% | RPMI-8226 leukemia 95.8% | OVCAR-8 ovarian 104% | OVCAR-5 ovarian 91% | OVCAR-4 ovarian 94.7% | SK-OV-3 ovarian 108% | IGROV1 ovarian 115% | OVCAR-3 ovarian 113% | HS 578T breast 86.4% | NCI/ADR-RES ovarian 108% | T-47D breast 95.9% | BT-549 breast 105% | MDA-MB-435 melanoma 93.1% | SW-620 colon 95.3% | MCF7 breast 88.1% | HCT-116 colon 103% | KM12 colon 109%

CCN(CC)CCCC(C)Nc1cnc(C(=O)Nc2cccc3ccc(OC)nc23)cn1 (stereo not drawn)
inactive: RPMI-8226 leukemia 23.8% | OVCAR-8 ovarian 68.2% | OVCAR-5 ovarian 91.3% | OVCAR-4 ovarian 98.1% | SK-OV-3 ovarian 87% | IGROV1 ovarian 78.3% | HS 578T breast 69.5% | NCI/ADR-RES ovarian 76.1% | T-47D breast 83.9% | BT-549 breast 83.2% | MCF7 breast 20.1% | HCC-2998 colon 90.9% | KM12 colon 36.3%
active: SR leukemia -5.71% | OVCAR-3 ovarian -30.7% | MDA-MB-435 melanoma -58.2% | SW-620 colon 2.12%

COc1ccc(-c2n[nH]nc2-c2cc(OC)c3c(c2)OCO3)cc1
inactive: OVCAR-5 ovarian 42.7% | OVCAR-4 ovarian 51.7% | HS 578T breast 15% | T-47D breast 53.7% | BT-549 breast 15.6% | SW-620 colon 22.6% | MCF7 breast 15.9%
active: SR leukemia -30.8% | RPMI-8226 leukemia 9.65% | OVCAR-8 ovarian 6.23% | SK-OV-3 ovarian -6.92% | IGROV1 ovarian -17.4% | OVCAR-3 ovarian -14.6% | NCI/ADR-RES ovarian 0.386% | MDA-MB-435 melanoma -74.7% | HCC-2998 colon -3.69% | KM12 colon 2.06%

O=C(C(Br)C(Br)c1ccccc1)C(Br)C(Br)c1ccccc1 (stereo not drawn)
inactive: OVCAR-4 ovarian 34.9% | SK-OV-3 ovarian 83.1% | HS 578T breast 39.4% | NCI/ADR-RES ovarian 17.1%
active: SR leukemia -44.9% | RPMI-8226 leukemia -36.6% | OVCAR-8 ovarian -10.8% | OVCAR-5 ovarian -57.4% | IGROV1 ovarian -49.5% | OVCAR-3 ovarian -79.9% | T-47D breast -30.6% | BT-549 breast -82.8% | MDA-MB-435 melanoma -37.5% | SW-620 colon -71.1% | HCT-116 colon -99.5% | HCC-2998 colon -8.59% | KM12 colon -63.3%

CC(=O)Nc1ccc(Cl)cc1Cl
inactive: SR leukemia 44.3% | RPMI-8226 leukemia 121% | OVCAR-8 ovarian 97.6% | OVCAR-5 ovarian 102% | OVCAR-4 ovarian 105% | SK-OV-3 ovarian 108% | IGROV1 ovarian 60.8% | OVCAR-3 ovarian 118% | HS 578T breast 178% | NCI/ADR-RES ovarian 115% | T-47D breast 103% | BT-549 breast 120% | MDA-MB-435 melanoma 96% | SW-620 colon 116% | HCT-116 colon 105% | HCC-2998 colon 106% | KM12 colon 112%

O=C1C(Cl)=C(N/N=c2/[nH][nH]/c(=N/NC3=C(Cl)C(=O)c4ccccc4C3=O)c3ccccc23)C(=O)c2ccccc21
inactive: SR leukemia 19.7% | RPMI-8226 leukemia 33.8% | OVCAR-8 ovarian 78.1% | OVCAR-5 ovarian 119% | OVCAR-4 ovarian 78.5% | SK-OV-3 ovarian 73.6% | IGROV1 ovarian 59.6% | OVCAR-3 ovarian 66.2% | HS 578T breast 37.4% | NCI/ADR-RES ovarian 66.1% | T-47D breast 15.3% | BT-549 breast 83.1% | MDA-MB-435 melanoma 102% | SW-620 colon 60.6% | HCT-116 colon 61.8% | HCC-2998 colon 93.9% | KM12 colon 18.5%

COc1ccc2[nH]c(C(=O)OCc3ccc4cccc(O)c4n3)cc2c1
active: SR leukemia -3.51% | RPMI-8226 leukemia -45.9% | OVCAR-8 ovarian 0.942% | OVCAR-5 ovarian -66.6% | OVCAR-4 ovarian -59.2% | IGROV1 ovarian -91.2% | OVCAR-3 ovarian -84.8% | HS 578T breast -8.82% | NCI/ADR-RES ovarian -18.9% | T-47D breast -53.9% | MDA-MB-435 melanoma -86.2% | SW-620 colon -72.8% | MCF7 breast -39% | HCT-116 colon -77.7% | HCC-2998 colon -35.8%
inactive: SK-OV-3 ovarian 68.4% | KM12 colon 10.7%

From PubChem BioAssay (NCI)
